Compounds with a hit are over-represented: about 12% of the library has one in this group of screens.
Sm TGR block: qHTS Assay for the Inhibitors of Schistosoma Mansoni Peroxiredoxins; Schistosoma mansoni thioredoxin glutathione reductase (TGR), Q962Y6; purified TGR, DTNB reduction, TNB absorbance 405 nm; Potency, µM (doses to about 114 µM), actives largely listed as inhibitors; hit rate 3% among 360,000; active means well fitted inhibition curve with a large enough effect; inconclusive means small, poorly fitted or top-dose-only effect; inactive means no such curve, though single readings can be large or run the other way; further: nearly all actives have a fitted effect of over 60% in size
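First, TGR (20 nM dispensed) and NADPH were mixed with compound. Second, a 15 min room-temperature incubation followed. Third, further NADPH and then DTNB were added to start the reaction. Finally, TNB absorbance was monitored kinetically.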
FMDV antiviral: High Throughput Screening for Foot and Mouth Disease Virus Antivirals | FMDV antiviral cell-based qHTS | Potency, µM (top dose mostly 57.9 µM), actives largely listed as inhibitors | hit rate 1.2% among 410,000; calls by dose curve; tested in HEK293T cells; further: read-out not given here; nearly all actives have a fitted effect of over 45% in size
Shiga toxin inh: A qHTS for Small Molecule Inhibitors of Shiga Toxin; Vero cells, Shiga toxin protein synthesis inhibition reporter; inhibition, % at 38.7 µM; hit rate 9.2% among 290,000; AID 2315, 2010; in the data active means inhibition mostly above about 28%, no sharp cut-off; inactive means mostly below about 43%
Cycloheximide cs: Cycloheximide Counterscreen for Small Molecule Inhibitors of Shiga Toxin; cell reporter, cycloheximide protein synthesis inhibition counterscreen; AID 2314, 2010; hit rate 12% among 300,000; max response, %; in the data active means max response mostly above about 13%, no sharp cut-off; inactive means mostly below about 14%; further: read at 38.3 µM for the half of the compounds with a filed dose
A number is an active result; . = inactive; ? = inconclusive; / = no result given; + = active, no number; ! = not confirmed by another sample; [ ] = dose if it differs, or a comment.

SMILES	Sm TGR block	FMDV antiviral	Shiga toxin inh	Cycloheximide cs
O=C(c1cccs1)c1cn(CCOc2ccc(F)cc2)c2ccccc12	.	.	/	/
C/C(N)=C(/C#N)C(=O)CSc1ccc2c(c1)OCCO2	.	.	97.9	47.8
O=C(COc1ccc(F)cc1Br)NCc1nnc2ccccn12	/	.	/	/
CCN(CC)c1ccc(NC(=O)c2ccc3c(c2)OCO3)cc1	.	.	58	55
O=C(Cc1ccccc1)Nc1scc(-c2ccccc2)c1C(=O)N1CCOCC1	.	.	.	.
Clc1ccc(-c2nn3c(C4COc5ccccc5O4)nnc3s2)cc1 (stereo not drawn)	.	.	.	20
CCc1cc(C(=O)NCc2c(C)ncc3c2CCN(C(=O)C2=CCCC2)C3)no1	/	.	/	/
Cc1cc(C(=O)CSc2nc3ccccc3[nH]2)c(C)n1CC1CCCO1 (stereo not drawn)	.	11.2µM	.	.
Cc1ccc(-n2c(=O)c3c4c(sc3n(CC(=O)Nc3ccccc3C)c2=O)CCCCC4)cc1C	.	.	/	/
CC(C)(C)NC(=O)C(c1ccncc1)N(Cc1ccc(F)cc1)C(=O)c1ccc(-c2ccccc2)[nH]1 (stereo not drawn)	32µM	.	.	.
CCCc1cc2c(=O)c(-c3ccc4c(c3)OCCO4)coc2cc1OS(C)(=O)=O	.	.	45	56
CCc1ccc(N2C(=O)NC(=O)/C(=C/c3cccn3CCOc3ccc(C(C)CC)cc3)C2=O)cc1 (stereo not drawn)	.	?	121	77
CC(C)CNC(=O)COC(=O)c1cc(Cl)cc(Cl)c1N	.	.	.	.
CCN(CC)CCn1c2ccccc2c2n[nH]c(=S)nc21	?	.	.	.
Cc1ccc(C(=O)COC(=O)CCC(=O)Nc2ccc(Oc3ccccc3)cc2)cc1C	.	.	/	/
COc1ccc(CCNc2nc(-c3sc(N)nc3C)cs2)cc1OC	.	10µM	.	.
CCNc1ncc2nc(-c3cccs3)c(=O)n(CCc3ccccc3)c2n1	/	.	/	/
CCN(CC)CCC(c1ccc(OC)cc1)c1c(OC)cc(OC)c2c(C)cc(=O)oc12 (stereo not drawn)	/	/	124	53
Cc1occc1C(=O)N/N=C/C=C/c1ccc(N(C)C)cc1	.	.	79	53
CCOc1ccc(/C(O)=C2/C(=O)C(=O)N(c3ncccn3)C2c2ccccc2)cc1 (stereo not drawn)	.	.	57.8	66.4
O=C(Cc1cccs1)NCc1cn2ccccc2n1	.	.	.	.
Cc1ccc2cc(NC(=O)Cc3ccccc3)ccc2n1	.	.	92	53
COc1cccc(S(=O)(=O)N2CCN(S(=O)(=O)c3ccc4c(c3)OCCO4)CC2)c1	/	/	.	.
Clc1ccc2sc(C3CCNCC3)nc2c1	.	.	56	36
CCOC(=O)c1cccc(NC(=O)CC2C(=O)N(c3ccc(F)cc3)C(=O)N2C(C)C)c1 (stereo not drawn)	.	.	/	/
SMILES	Sm TGR block	FMDV antiviral	Shiga toxin inh	Cycloheximide cs
Cc1ccc(Cl)cc1Nc1sc(C(=O)c2ccc(F)cc2)c(N)c1S(C)(=O)=O	.	?	/	/
Cc1ccc(/C=N/NC(=O)Cc2c(F)cccc2Cl)s1	.	.	79	54
COc1ccccc1-c1ccc(SCc2cccc(C)c2)nn1	.	.	.	23
O=C(CSc1nnnn1Cc1ccccc1)Nc1ccc2c(c1)OCCO2	.	.	.	23.0
Cc1ccc(C(=O)CSc2nnc3c4ccccc4nc(C(C)(C)C)n23)cc1	.	.	.	.
COc1ccccc1NC(=O)c1c(NCc2ccc(C)o2)sc2c1CCC(C)C2 (stereo not drawn)	32µM	.	/	/
Cc1ccc(Nc2nc(-c3sc(NC(=O)c4ccc([N+](=O)[O-])cc4)nc3C)cs2)cc1	.	/	.	.
CCOc1ccc(NC(C)=O)cc1	.	.	.	.
CC1CCc2nc3ncn(Cc4cccc(F)c4)c(=O)c3cc2C1 (stereo not drawn)	.	.	/	/
COc1cc(Br)cc(/C=C/c2ccc3cccc(O)c3n2)c1OC	.	.	.	.
CCc1ccc2c(c1)[C@H]1OCC[C@H]1[C@@H](c1cccs1)N2	.	.	42.2	26.4
CCOC(=O)Cn1c2ccccc2c2nc3ccccc3nc21	.	.	.	12
O=C(NCC(=O)N1CCCCCCC1)c1ccc(Cl)cc1	.	.	/	/
OC(COc1ccc(OCc2ccccc2)cc1)CN1CCCCC1 (stereo not drawn)	.	/	73.8	30.9
Cc1cc(C(=O)COC(=O)c2ccc[nH]c2=O)c(C)n1-c1ccccc1	.	?	.	.
COc1cccc(NC(=O)c2nc(S(C)(=O)=O)ncc2Cl)c1	10µM	22.4µM	.	.
CCc1ccccc1NC(=O)N1CCN(c2cc(-c3noc(C)n3)ccc2C)CC1	.	.	/	/
O=C(Nc1ccc(Cl)cc1)Nc1nnc(Cc2ccc([N+](=O)[O-])cc2)s1	.	.	.	.
c1ccc(C2=NNC(c3ccccn3)=NN2)nc1	.	.	71	33
CCN1CCN(CCC(=O)Nc2ccc(Br)cc2)CC1	.	.	.	.
Cc1ccc(CNc2ccc(N3C(=O)CC(C)C3=O)cc2[N+](=O)[O-])cc1 (stereo not drawn)	.	.	.	.
CCS(=O)(=O)c1ncc(Cl)c(C(=O)N2CCN(c3ccc(OC)cc3)CC2)n1	35.5µM	31.6µM	/	/
COc1ccc2nc3oc(C(=O)N4CCCCC4)cc3cc2c1	.	.	76	30
COc1ccc(S(=O)(=O)c2cnc3ccc(Cl)cc3c2N2CCCCC2C)cc1 (stereo not drawn)	.	.	/	/
COc1ccc(C=C2C(=O)OC(C)(C)OC2=O)cc1OC	.	.	.	.
SMILES	Sm TGR block	FMDV antiviral	Shiga toxin inh	Cycloheximide cs
N/C(=N\OC(=O)c1ccc(Cl)cc1)c1ccccn1	.	.	.	.
O=C(CCC(=O)c1cccs1)Nc1ccc(N2CCCCC2)cc1	.	.	86	45
CCc1nnc(NS(=O)(=O)c2ccc(N/C=C\C(=O)c3cccc(OC)c3)cc2)s1	/	.	72	32
Cc1ccc(-n2nc(C)c3c(C)cc(=O)n(CC(=O)Nc4cc(Cl)ccc4C)c32)cc1	.	.	/	/
O=C(/C=C/c1ccco1)NCC1COc2ccccc2O1 (stereo not drawn)	0.891µM	.	.	35.6
Cc1ccc(N(Cc2cccs2)C(=O)c2ccc(Br)o2)cc1	.	.	/	/
CSc1nc(=S)n(-c2ccccc2)c(C)c1C(C)=O	40µM	.	.	.
Cc1ccc2[nH]c(=O)c(C3C(C#N)=C(N)Oc4c3ccc3cccnc43)cc2c1 (stereo not drawn)	16µM	?	.	.
COc1cccc(N(CC(=O)NCCSCc2ccco2)S(=O)(=O)c2ccccc2)c1	?	.	.	.
COc1ccc(CCN2CCCC(CN(C)C(=O)c3ccoc3C)C2)cc1 (stereo not drawn)	.	.	40	32
COc1ccc(C2C(C#N)=C(N)N(c3cccnc3)C3=C2C(=O)CC(C)(C)C3)cc1OC (stereo not drawn)	44.7µM	.	.	.
O=C(NC1CC1)c1ccc2c(c1)ncn2C1CCCC1	.	.	69	33
Cc1ccc(N2CN=C3SCC(=O)N3C2)cc1C	.	.	.	22
Cc1cc(C(=O)CSc2ccc3c(c2)OCCO3)c(C)n1C1CC1	.	.	92.0	66.8
Cc1cc(OCc2cc(C(=O)N3CCCCCC3)no2)cc(C)c1Cl	.	.	128	61
O=C(/C=C/c1ccccc1Cl)N(Cc1ccc(Cl)cc1)C1CCS(=O)(=O)C1 (stereo not drawn)	.	.	.	.
OC1OC[C@H](O)[C@@H](O)[C@H]1O (stereo partly drawn)	/	/	.	.

Source: PubChem
